Results taken from PubChem BioAssay AID2012 (Sanford-Burnham Center for Chemical Genomics, 2009).
The whole screen tested about 290,000 compounds, of which about 2,700 (0.93%) were called active. How the calls were made is not given here. The full list was thinned out, with actives kept by preference.

Target: Eukaryotic translation initiation factor 4H (Homo sapiens) (UniProt Q15056)
Experiment: eIF4H binding inhibition – biochemical, uHTS, fluorescence polarization, translation initiation inhibitor project, primary screen (AID 2012);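 further: calls also rest on retests at 20 µM and on dose response follow-up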
Conditions: eIF4H fluorescence polarization binding assay, stronger effect = higher value

SMILES | inhibition (at 35 µM) | inhibition (confirmation average, at 20 µM)
CC(=NCC1CCCO1)c1c(O)n(-c2ccccc2)c(=O)[nH]c1=O (centres undefined) | -5.3% (inactive) | 
COc1ccc(N=Cc2c(O)n(C)c(=O)[nH]c2=O)cc1 | 35.4% (inactive) | 
Cc1nc2ccccc2c(=O)n1-c1ccc(Cl)cc1Cl | 1.9% (inactive) | 
O=C(Cc1ccc(Cl)cc1)NCCN1CCN(C(=O)Cc2ccc(Cl)cc2)CC1 | -0.4% (inactive) | 
O=c1[nH]c(=O)n(CCc2ccc(F)cc2)c(O)c1/C=N/N1CCCCC1 | -3.1% (inactive) | 
O=C(N/N=C/c1c(O)n(Cc2ccccc2)c(=O)[nH]c1=O)c1ccccc1 | 74.3% (active) | 67.6%
CCC(=NCc1ccco1)c1c(O)n(Cc2ccccc2)c(=O)[nH]c1=O | 67.3% (active) | 73.8%
COc1ccc(CN2C(=O)NC(=O)/C(=C\c3ccc(OC)c(OC)c3OC)C2=O)cc1 | 9% (active) | 60.4%
CCN1C(=O)C(=Cc2c(C)n(CC(=O)NCC3CCCO3)c3ccccc23)C(=O)N(CC)C1=S (centres undefined) | 48.5% (inactive) | 
COc1ccc(CNCCc2ccc3c(c2)OCO3)c(OC)c1OC | 18.8% (inactive) | 
CCCCn1c(=O)c(C(=O)Nc2ccccc2Cl)c(O)c2ccccc21 | -6% (inactive) | 
CN(C)C(=O)Oc1ccc2c(c1)O/C(=C\c1ccccc1)C2=O | -7% (inactive) | 
O=C(N/N=C/c1c(O)n(C2CC2)c(=S)[nH]c1=O)c1ccccc1 | 10.1% (inactive) | 
O=[N+]([O-])c1cnc2ccc3ccccc3c2c1 | 1.5% (inactive) | 
CCCCn1c(O)c(C(CC)=NCc2ccco2)c(=O)[nH]c1=O | 9.5% (inactive) | 
O=C1NC(=O)N(c2ccccc2)C(=O)/C1=C/c1ccc([N+](=O)[O-])s1 | 70.5% (inactive) | 22.6%
COc1ccc2[nH]c3c(c2c1)CCN[C@H]3C | -4.1% (inactive) | 
COc1cccc(C(=O)N2C[C@H]3C[C@@H](C2)c2cccc(=O)n2C3)c1 | 18.7% (inactive) | 
CCC(=NCCc1ccccc1)c1c(O)n(C2CCCCC2)c(=O)[nH]c1=O | -8% (inactive) | 
O=c1[nH]c(=O)n(Cc2ccccc2)c(O)c1/C=N/Nc1c(F)c(F)c(F)c(F)c1F | 92.3% (active) | 
Cc1cccc(NC(=O)N2CC3CC(C2)c2cccc(=O)n2C3)c1 (centres undefined) | -1.5% (inactive) | 
O=c1c2ccccc2nc(/C=C/c2ccc(F)cc2)n1-c1ccccc1O | 18.9% (inactive) | 
COc1ccc(N2C(=O)/C(=C/c3ccco3)C(=O)NC2=S)cc1 | 74.6% (active) | 76.5%
C=CCN1C(=O)NC(=O)/C(=C/c2ccc(OCC(=O)Nc3ccc(C)cc3)cc2)C1=O | -6.2% (inactive) | 
Oc1cc2c(cc1CN1CCN(c3ccccc3)CC1)OCO2 | -8.2% (inactive) | 

SMILES | inhibition (at 35 µM) | inhibition (confirmation average, at 20 µM)
CCN1CCN(Cc2cc(OC)c3c(c2)OCO3)CC1 | 10.2% (inactive) | 
O=C1NC(=O)N(Cc2ccco2)C(=O)/C1=C\c1cccn1CCOc1ccccc1 | 49.4% (inactive) | 
CN1CCC(OC(=O)c2cccc(F)c2)CC1 | -5.1% (inactive) | 
COc1cccc(N2C(=O)NC(=O)/C(=C\c3ccc([N+](=O)[O-])s3)C2=O)c1 | 73.8% (active) | 101%
CC1CCC(N(C)C2CCN(C)CC2)CC1 (centres undefined) | -3.9% (inactive) | 
CN(C)S(=O)(=O)c1cc(C(=O)N2CCC(C(=O)O)(c3ccccc3)CC2)ccc1Cl | -1.5% (inactive) | 
CN(c1ccccc1)c1ccc([N+](=O)[O-])c2nonc12 | 9.8% (inactive) | 
CCN(CC)C(=O)c1ccc(NC(=O)c2sccc2-c2ccccc2)cc1 | -5.8% (inactive) | 
O=C(O)COc1ccccc1/C=C1\C(=O)NC(=O)N(CCC2=CCCCC2)C1=O | 94% (active) | 
Cc1cc(/C=C2/C(=O)NC(=O)N(Cc3ccco3)C2=O)c(C)n1-c1ccc(C(=O)O)cc1 | 84% (inactive) | 42.8%
O=c1[nH]c(=O)n(CCc2ccccc2)c(O)c1/C=N/N1CCOCC1 | 3.3% (inactive) | 
CCCCC(=O)N/N=C/c1c(O)n(-c2ccccc2)c(=O)[nH]c1=O | 12.9% (inactive) | 
Cc1ccc(S(=O)(=O)N(C)c2ccc(C(=O)NCC3(N(C)C)CCCCC3)cc2)cc1 | 0.5% (inactive) | 
c1ccc(CCNC2CCCCCC2)cc1 | 11% (inactive) | 
Cc1ccc(C2CN(C)CC2C(=O)c2ccc(F)cc2)cc1 (centres undefined) | -1.4% (inactive) | 
COc1ccc(CNCCc2c[nH]c3ccccc23)cc1OC | -0.9% (inactive) | 
COc1cccc(OC)c1C(=O)NC(=S)N1C[C@H]2C[C@H](C1)c1cccc(=O)n1C2 | -6.5% (inactive) | 
CCCCC(=O)N/N=C/c1c(O)n(CCC2=CCCCC2)c(=O)[nH]c1=O | 26.1% (inactive) | 
CC1(C)Cc2c(C#N)c(N3CCNCC3)nc(-c3ccco3)c2CS1 | 84.6% (active) | 77.5%
CC(=O)Nc1ccc(C(=O)C(Cc2ccccc2)N(C)C)cc1 (centres undefined) | -9.3% (inactive) | 
O=C1NC(=O)N(CCc2ccc(F)cc2)C(=O)/C1=C/C=C/c1ccccc1 | 4.2% (inactive) | 
CC/C(=N\NC(=O)c1ccccc1O)c1c(O)n(Cc2ccccc2)c(=O)[nH]c1=O | 43.2% (inactive) | 
Cc1cccc(N2C(=O)NC(=O)/C(=C\c3cnn(-c4ccccc4)c3)C2=O)c1 | -2.6% (inactive) | 
CN(C)c1ccc(/C=C2\CC3C4CC=C5CC(O)CCC5(C)C4CCC3(C)C2=O)cc1 (centres undefined) | 3.9% (active) | 87.3%
CC(=O)c1c(O)n(C2CCCCCC2)c(=O)[nH]c1=O | 82% (active) | 
